In PubChem BioAssay (NCATS):
Results filed as inconclusive are left out. A call without a number means that no potency is given here. Calls of active or inactive are those of the source. Calls come from the whole dose curve; as a rule, active = well fitted curve in the direction sought with a large enough effect; inconclusive = small, poorly fitted or top-dose-only effect, or another doubt; inactive = no such curve, though single readings can be large; an effect the other way counts as inactive or inconclusive.

Tests used:
[1] = qHTS of pediatric cancer cell lines to identify multiple opportunities for drug repurposing: Primary screen for NB-EBc1 cells (AID 1347095)
How it was run: (§1)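 Phenotypic viability qHTS, 48 h compound exposure, CellTiter-Glo luminescence read-out; multi-concentration dosing so that potency and efficacy derive directly from the primary screen's curves.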

[2] = qHTS of pediatric cancer cell lines to identify multiple opportunities for drug repurposing: Primary screen for U-2 OS cells (AID 1347096); note: nearly all actives have a fitted effect of over 50% in size
How it was run: (§2)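 Cells (500-1,000/well) rested 5 h, then received compounds for 48 h; metabolically active cells were measured by CellTiter-Glo luminescence. Final concentrations spanned up to 46 µM (MIPE, 11-point) or 0.59 nM-46 µM (NPC, 8-point) in primary screens, 11-point in follow-ups.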

[3] = qHTS of pediatric cancer cell lines to identify multiple opportunities for drug repurposing: Primary screen for Saos-2 cells (AID 1347097); note: nearly all actives have a fitted effect of over 40% in size
How it was run: as §1

[4] = qHTS of pediatric cancer cell lines to identify multiple opportunities for drug repurposing: Primary screen for SK-N-SH cells (AID 1347098); note: nearly all actives have a fitted effect of over 65% in size
How it was run: as §2

[5] = qHTS of pediatric cancer cell lines to identify multiple opportunities for drug repurposing: Primary screen for LAN-5 cells (AID 1347100)
How it was run: as §2

[6] = qHTS of pediatric cancer cell lines to identify multiple opportunities for drug repurposing: Primary screen for BT-12 cells (AID 1347101); note: nearly all actives have a fitted effect of over 25% in size
How it was run: as §2

[7] = qHTS of pediatric cancer cell lines to identify multiple opportunities for drug repurposing: Primary screen for Rh18 cells (AID 1347102); note: nearly all actives have a fitted effect of over 65% in size
How it was run: as §2

[8] = qHTS of pediatric cancer cell lines to identify multiple opportunities for drug repurposing: Primary screen for RD cells (AID 1347104); note: nearly all actives have a fitted effect of over 55% in size
How it was run: as §1

[9] = qHTS of pediatric cancer cell lines to identify multiple opportunities for drug repurposing: Primary screen for NB1643 cells (AID 1347099); note: nearly all actives have a fitted effect of over 50% in size
How it was run: as §1

[10] = qHTS of pediatric cancer cell lines to identify multiple opportunities for drug repurposing: Primary screen for OHS-50 cells (AID 1347103); note: nearly all actives have a fitted effect of over 40% in size
How it was run: as §2
Potency is the fitted concentration of half-maximal effect.

SMILES | Potency [1] | Potency [2] | Potency [3] | Potency [4] | Potency [5] | Potency [6] | Potency [7] | Potency [8] | Potency [9] | Potency [10]
Cc1ccc(O)c(C(CCN(C(C)C)C(C)C)c2ccccc2)c1 (configuration not stated) | inactive | inactive | inactive | inactive | inactive | inactive | inactive | inactive |  | 
N=c1ccn2c(n1)O[C@H]1[C@@H](O)[C@@H](CO)O[C@H]12 | 11800 nM (active) | inactive | inactive |  | 3320 nM (active) |  | inactive |  | 9350 nM (active) | 2730 nM (active)
C=CC[C@@H]1C=C(C)C[C@H](C)C[C@H](OC)[C@H]2O[C@@](O)(C(=O)C(=O)N3CCCC[C@H]3C(=O)O[C@H](C(C)=C[C@@H]3CC[C@H](O)[C@H](OC)C3)[C@@H](C)[C@@H](O)CC1=O)[C@@H](C)C[C@@H]2OC | inactive | inactive | 1870 nM (active) | 6070 nM (active) |  |  |  |  |  | 6110 nM (active)
O=C(O)CCCCCC(=O)NN=C1CCCC1 | inactive | inactive | inactive |  | inactive | inactive | inactive | inactive | inactive | inactive
OC[C@@H](O)[C@@H](O)[C@H](O)[C@@H](O)CO | inactive | inactive | inactive |  | inactive | inactive | inactive | inactive | inactive | inactive
O=C1c2c(O)cccc2[C@@H]([C@@H]2O[C@H](CO)[C@@H](O)[C@H](O)[C@H]2O)c2cc(CO)cc(O)c21 | inactive | inactive | inactive | inactive | inactive | inactive | inactive | inactive |  | inactive
CC(C)(O)Cn1c(NC(=O)c2ccc(-c3cn[nH]c3)s2)nc2cc(CN3CCOCC3)ccc21 | 743 nM (active) | 1870 nM (active) | 743 nM (active) |  | 332 nM (active) | 3430 nM (active) | 1870 nM (active) | 1870 nM (active) | 743 nM (active) | 1220 nM (active)
CCN(CC)Cc1ccc2cc(COC(=O)Nc3ccc(C(=O)NO)cc3)ccc2c1 | 833 nM (active) | 3720 nM (active) | 935 nM (active) |  | 526 nM (active) | 3060 nM (active) | 743 nM (active) | 2350 nM (active) | 1180 nM (active) | 863 nM (active)
CC(C=CC(=O)NO)=C[C@@H](C)C(=O)c1ccc(N(C)C)cc1 | 418 nM (active) | 1480 nM (active) | 935 nM (active) |  | 590 nM (active) | 1930 nM (active) | 526 nM (active) | 1320 nM (active) | 935 nM (active) | 863 nM (active)
CC(=O)SCC(Cc1ccccc1)C(=O)NCC(=O)OCc1ccccc1 (configuration not stated) | 1660 nM (active) | 3720 nM (active) | 4690 nM (active) | 271 nM (active) | 296 nM (active) | 3430 nM (active) |  | 2090 nM (active) |  | 19300 nM (active)
COc1ccc(C(C)=O)c(O)c1 | inactive | inactive | 1660 nM (active) |  | inactive | 6850 nM (active) | inactive | 16600 nM (active) | 5260 nM (active) | 
O=C(NNC(=O)c1ccc(CNS(=O)(=O)c2ccc(F)c(Cl)c2)cc1)c1ccccc1 | inactive | inactive | inactive | inactive | inactive | inactive | inactive | inactive |  | inactive
CCCCC(=O)O[C@]1(C(=O)CO)[C@@H](C)C[C@H]2[C@@H]3CCC4=CC(=O)C=C[C@]4(C)[C@@]3(F)[C@@H](O)C[C@@]21C | inactive | inactive |  | inactive | inactive | inactive | inactive | inactive |  | inactive
Cn1cc(-c2ccc3ncc(Cc4ccc5ncccc5c4)n3n2)cn1 | inactive | inactive |  | inactive | inactive | inactive | inactive | inactive | inactive | inactive
CN1C(C(=O)Nc2ccccn2)=C(O)c2sc(Cl)cc2S1(=O)=O | 16600 nM (active) | inactive |  | 9610 nM (active) |  | inactive |  |  | 18700 nM (active) | inactive
